Values joined by “and” are separate entries in the source; they are usually repeats but may differ in a detail not shown here. Identical values can stand only once. In all, about 400,000 compounds went through this assay and about 2,200 (0.55%) were called active. A call without a number means that no potency is given here. About 1% were inconclusive and are not listed. This is one part of a sample in which actives are shown more often than they occur. The call rests on the fitted dose curve; in most records, active means well fitted inhibition curve with a large enough effect; inconclusive means small, poorly fitted or top-dose-only effect, or another doubt; inactive means no such curve, though single readings can be large or run the other way.
Potency means the concentration at half of the fitted maximal effect.

DNA polymerase kappa (Homo sapiens), sequence (Q9UBT6 whole entry, looked up): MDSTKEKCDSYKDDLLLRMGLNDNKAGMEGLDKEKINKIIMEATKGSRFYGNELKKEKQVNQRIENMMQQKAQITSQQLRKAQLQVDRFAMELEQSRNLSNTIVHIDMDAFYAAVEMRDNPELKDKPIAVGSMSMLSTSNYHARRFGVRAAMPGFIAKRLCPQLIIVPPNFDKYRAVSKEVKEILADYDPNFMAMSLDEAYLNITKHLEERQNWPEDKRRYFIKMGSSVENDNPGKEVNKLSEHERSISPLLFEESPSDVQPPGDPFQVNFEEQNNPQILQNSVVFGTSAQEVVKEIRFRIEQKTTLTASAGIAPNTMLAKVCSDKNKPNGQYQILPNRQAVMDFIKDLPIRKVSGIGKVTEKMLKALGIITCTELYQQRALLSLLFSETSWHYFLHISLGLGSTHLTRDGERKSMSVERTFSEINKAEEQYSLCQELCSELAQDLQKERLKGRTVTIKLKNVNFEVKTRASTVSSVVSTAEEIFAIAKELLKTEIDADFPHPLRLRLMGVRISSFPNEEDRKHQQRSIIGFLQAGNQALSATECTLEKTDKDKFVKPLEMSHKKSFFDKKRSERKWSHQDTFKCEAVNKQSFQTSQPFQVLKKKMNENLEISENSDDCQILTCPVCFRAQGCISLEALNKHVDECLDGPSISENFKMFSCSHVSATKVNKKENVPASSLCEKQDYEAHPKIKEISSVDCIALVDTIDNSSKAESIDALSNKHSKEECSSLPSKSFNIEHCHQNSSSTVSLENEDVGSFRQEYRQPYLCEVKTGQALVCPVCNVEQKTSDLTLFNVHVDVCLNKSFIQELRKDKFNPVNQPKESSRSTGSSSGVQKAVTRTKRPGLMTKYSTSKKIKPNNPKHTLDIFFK

For the assay, the target named is DNA polymerase kappa (Homo sapiens) (UniProt Q9UBT6). The assay can be described thus: qHTS for Inhibitors of Polymerase Kappa. Conditions: purified Pol kappa, fluorescent DNA synthesis assay, 10 min; series mostly up to 107 µM. Here is the method:
The processing and repair of DNA interstrand crosslinks (ICL) in eukaryotic cells are extremely complex, potentially involving multiple DNA repair and damage tolerance pathways, including homologous recombination, nucleotide excision repair, translesion synthesis (TLS), and cell cycle checkpoints.
To that end, in a collaboration between the Oregon Health & Science University and the NIH Chemical Genomics Center a 1536-well high-throughput screen was developed. This fluorescent screen was assayed against the NIH Molecular Libraries Small Molecule Repository (MLSMR) to discover inhibitors of Pol Kappa.
NIH Chemical Genomics Center [NCGC]
NIH Molecular Libraries Probe Centers Network [MLPCN]
Assay Submitter (PI): Stephen Lloyd, Oregon Health & Science University
Three microliters of reagents (buffer in column 3 and 4 as negative control and 10 nM Pol kappa in columns 1, 2, and 5-48) were dispensed into a 1536-well black solid-bottom plate. Compounds (23 nL) were transferred via Kalypsys pin tool equipped with 1536-pin array. The plates were then incubated for 15 min at room temperature, and 1 uL substrate (50 nM final concentration) were then added to start the reaction and kinetically read twice at 0 min and 10 min on the Viewlux reader
In general terms: qHTS replaces the single test concentration by a dilution series.
For the compound `O=C1/C(=C\c2ccc([N+](=O)[O-])cc2)CS(=O)(=O)C/C1=C/c1ccc([N+](=O)[O-])cc1`, the Potency is 79.4 µM (active).

Take `Cc1cnc(CNc2cc(-c3c(C)noc3C)ncn2)cn1`: the Potency result is “inactive”.

Take `COc1cc2nc(C#Cc3nc4cc(OC)c(OC)cc4[nH]3)[nH]c2cc1OC`: the Potency result was “inactive”.

As to `CC(C)(CNC(=O)c1ccc(Cl)c(S(=O)(=O)N2CCc3ccccc3C2)c1)N1CCOCC1`, the Potency entry is “inactive”.

Consider `O=C(Nc1nc(-c2ccco2)c(-c2ccco2)s1)c1ccco1`, for which the Potency is 79.4 µM (active).

Turning to `O=c1c(-c2ccc3c(c2)OCCO3)c(C(F)(F)F)oc2cc(O)cc(O)c12`, the Potency entry was “inactive”.

`CCc1nnc(NC(=O)CCC(=O)NCc2ccccc2OC)s1`: the Potency result is “inactive”.

With `CO/N=C(\C(=O)N[C@@H]1C(=O)N2C(C(=O)O)=C(COC(C)=O)CS[C@H]12)c1csc(N)n1` (stereo in doubt), the Potency is 35.5 µM (active) and 79.4 µM (active) and 39.8 µM (active).

With `O=C(c1ccncc1)N1CCC2(CCN(Cc3cc(C(F)(F)F)cc(C(F)(F)F)c3)CC2)CC1`, the Potency entry is “inactive”.

For the compound `COc1cccc(Nc2ncc3ncc(=O)n(C4CC4)c3n2)c1`, the Potency entry was “inactive”.

Take `CC1=C(/C=C/C(C)=C/C=C/C(C)=C/C=C/C=C(C)/C=C/C=C(C)/C=C/C(=O)[C@]2(C)C[C@@H](O)CC2(C)C)C(C)(C)C[C@H](O)C1`: the Potency entry is “inactive”.

On to `CC(C)c1ccc(Nc2nnc(SCC(=O)c3nnc(-c4ccccc4)o3)s2)cc1`, for which the Potency was 79.4 µM (active).

`O=C1CCC[C@@H]2C[C@@]3(C[C@@H]4CCN1[C@H]24)Nc1ccccc1NC3=NCc1ccccc1`: the Potency entry was “inactive”.

On to `CC(C)[C@@H]1NC(=O)[C@H](Cc2ccccc2)NC(=O)[C@@H](CC(=O)O)NC(=O)CNC(=O)[C@H](CCCNC(=N)N)NC1=O`, for which the activity, negative = inhibition is 4% [at 19.4 µM] (inactive).

With `O=C(O)c1ccc(NS(=O)(=O)c2ccc3c(c2)C(=O)c2cc(S(=O)(=O)Nc4ccc(C(=O)O)cc4)ccc2-3)cc1`, the Potency was 79.4 µM (active).

For `Cc1ccc(-c2nn(-c3ccccc3)cc2/C=C2\SC(=S)N(CCCCCC(=O)O)C2=O)o1`, the Potency is 79.4 µM (active).

Consider `c1ccc(CSc2nnc(-c3ccco3)c(-c3ccco3)n2)cc1`, for which the Potency was 20 µM (active).

For `Oc1ccc(-c2c(-c3ccccc3)nn3c(C(F)(F)F)cc(C(F)(F)F)nc23)cc1`, the activity, negative = inhibition was -10.8% [at 12 µM] (inactive).

Take `Fc1ccc(Cl)cc1-c1nc(Nc2ccncc2)c2nccnc2n1`: the Potency result is “inactive”.

As for `O=C(/C=C/c1cccc(F)c1)NC1CC1`, the activity, negative = inhibition is 10.9% [at 19.4 µM] (inactive).

With `COc1cc(OC)c(/C=C/c2ccnc3ccccc23)c(OC)c1`, the Potency result is “inactive”.

Consider `Clc1cccc[n+]1CCCC[n+]1ccccc1Cl`, for which the Potency entry was “inactive”.

In the case of `C=CCC1CCC(=O)N2CCCC12` (stereo not given), the Potency result is “inactive”.

In the case of `CCNc1ncc2nc(CCc3ccccc3)c(=O)n(-c3ccc(OC)cc3)c2n1`, the Potency entry is “inactive”.

With `COCCNc1ncnc2ccc(-c3cccnc3)cc12`, the Potency entry is “inactive”.

On to `N#Cc1ccccc1-c1ccc2ncnc(NCc3cccnc3)c2c1`, for which the Potency entry is “inactive”.

With `CN(C)c1ccc(/C=C/c2sc3ccccc3[n+]2CCCCBr)cc1`, the Potency entry is “inactive”.

In the case of `O=c1ccn([C@@H]2O[C@H](COP(=O)(O)OP(=O)(O)OP(=O)(O)O)[C@@H](O)[C@H]2O)c(=O)[nH]1`, the activity, negative = inhibition is 4.9% [at 19.4 µM] (inactive).

`CN(C)CCNC(=O)c1ccc(Cl)c2cc3ccccc3nc12`: the Potency was 50.1 µM (active).

For the compound `O=C(c1cc(C(F)(F)F)cc(C(F)(F)F)c1)N1CCC2(CCCN(c3ccccn3)C2)CC1`, the Potency result is “inactive”.

Regarding `Cc1cn([C@H]2CC(F)[C@@H](CO)O2)c(=O)[nH]c1=O` (stereo not given in full), the activity, negative = inhibition was -4.8% [at 19.4 µM] (inactive).

As to `CSc1n[nH]c(-c2ccco2)n1`, the Potency result is “inactive”.

On to `CN(C)c1ccc(/C=C/c2c3ccccc3nc3ccccc23)cc1`, for which the Potency result is “inactive”.

As to `O=C(c1ccc(CS(=O)(=O)c2ccccc2)o1)N1CCN(c2ccccc2)CC1`, the Potency was 79.4 µM (active).

For the compound `Cc1ccccc1NC(=O)CN1C(=O)C(C)(C)c2ccccc21`, the Potency entry is “inactive”.

On to `Cc1nnc2n1N=C(c1ccc3c(c1)NC(=O)CO3)CS2`, for which the Potency result is “inactive”.

On to `CC[C@H](C)[C@H](NC(=O)[C@H](CCCNC(=N)N)NC(=O)[C@H](CCCNC(=N)N)NC(=O)[C@H](CC(C)C)NC(=O)[C@H](Cc1ccccc1)NC(=O)CNC(=O)CNC(=O)[C@@H](N)Cc1ccc(O)cc1)C(=O)N[C@@H](CCCNC(=N)N)C(=O)N1CCC[C@H]1C(=O)N[C@@H](CCCCN)C(=O)N[C@@H](CC(C)C)C(=O)N[C@@H](CCCCN)C(=O)N[C@@H](Cc1c[nH]c2ccccc12)C(=O)N[C@@H](CC(=O)O)C(=O)N[C@@H](CC(N)=O)C(=O)N[C@@H](CCC(N)=O)C(=O)O`, for which the Potency entry is “inactive”.

For `CCN(C(=O)COC(=O)CCC(=O)c1cccs1)C1CCCCC1`, the Potency result is “inactive”.

As for `NC(=O)c1sc(-c2ccsc2)cc1N`, the activity, negative = inhibition is 7.11% [at 19.4 µM] (inactive).

Take `O=C(c1cccc(F)c1)N1CCC2(CCCN(Cc3ccncc3)C2)CC1`: the Potency entry is “inactive”.

For `CN(C(=N)N)c1ccc(/C=C2\C=Cc3ccccc32)cc1`, the Potency entry is “inactive”.

For `CNc1ncnc2ccc(-c3cccc(NS(C)(=O)=O)c3)cc12`, the Potency result was “inactive”.

As for `COc1cccc(Cn2c(=O)cnc3cncnc32)c1`, the Potency result is “inactive”.

As to `C=C[C@](C)(O)CCC1C(=C)CCC2[C@@](C)(CO)CCC[C@@]12C` (stereo not given in full), the Potency result was “inactive”.

As to `N#Cc1ccc(CN2CCCC3(CCN(C(=O)c4ccco4)CC3)C2)cc1`, the Potency result is “inactive”.

For `COc1ccc(/C=C/c2ccccn2)cc1OC`, the Potency entry was “inactive”.

`COCCn1c(=O)c(-c2cc(F)cc(F)c2)nc2cnc(N3CCNCC3)nc21`: the Potency result was “inactive”.

Regarding `C[N+]1(CC(=O)c2cccs2)CCOCC1`, the Potency result was “inactive”.

For `O=C(Nc1cc(Cl)ccc1N1CCOCC1)c1ccc(N2CCCC2=O)cc1`, the Potency entry was “inactive”.

As for `C=CC(=O)c1ccc2ccccc2c1`, the activity, negative = inhibition is 7.32% [at 19.4 µM] (inactive).

Take `O=C(O)c1ccc(NN=CC2=C(N3CCOCC3)/C(=C/c3ccccc3)CC2)cc1`: the Potency was 28.2 µM (active).

As to `O=[N+]([O-])c1cc(-c2nc(-c3ccccc3)no2)ccc1NCc1ccco1`, the Potency entry was “inactive”.

Regarding `O=c1cc(-c2ccc(O)cc2)oc2c(-c3cc(-c4cc(=O)c5c(O)cc(O)cc5o4)ccc3O)c(O)ccc12`, the Potency was 26.7 µM (active).

As for `Cc1ccc(Cn2cnc3c(cnn3C(C)(C)C)c2=O)c(F)c1`, the Potency entry is “inactive”.

For the compound `Cc1ccc(C)c(Nc2nnc(-c3ccc(C)c(S(=O)(=O)N4CCCCC4)c3)c3ccccc23)c1`, the Potency is 79.4 µM (active).

As to `COc1ccccc1CNc1ccnc(-c2c(C)noc2C)n1`, the Potency entry is “inactive”.

Turning to `Cc1cc(C)c2nc(SCC(=O)N(C)C3CCS(=O)(=O)C3)cc(C)c2c1` (stereo not given), the Potency result was “inactive”.

In the case of `COc1ccc(S(=O)(=O)N2CCN(CC(=O)N3CCOCC3)CC2)cc1OC`, the Potency entry is “inactive”.

On to `CCOc1ccccc1/C=c1\sc2nc(-c3ccco3)nn2c1=O`, for which the Potency is 89.1 µM (active).

On to `COc1ccc(Br)cc1/C=N/Nc1ccc(S(=O)(=O)Nc2ccccc2C(=O)O)cc1[N+](=O)[O-]`, for which the Potency was 39.8 µM (active).

Take `COc1c(O)cc2oc(-c3ccc(O)c(O)c3)cc(=O)c2c1O`: the Potency is 5.01 µM (active) and 752 nM (active).

`CCOC(=O)CSC1=Nc2ccccc2C2=NC(CCC(=O)NCc3ccc(F)cc3)C(=O)N12` (stereo not given): the Potency result was “inactive”.

`O=c1ccc2c(-c3ccccc3S(=O)(=O)O)c3ccc(O)c(O)c3oc-2c1O`: the Potency was 0.708 µM (active).

Consider `COc1ccc(-c2c(C)c3ccc(O)c(CN4CCN(C)CC4)c3oc2=O)cc1OC`, for which the Potency result is “inactive”.

`NC(=O)C[n+]1cccc(C(N)=O)c1`: the Potency result was “inactive”.

As for H-EHIPA-OH, the Potency entry was “inactive”.

On to `CN(C)[C@@H]1C(=O)C(C(N)=O)=C(O)[C@@]2(O)C(=O)C3=C(O)c4c(O)ccc(Cl)c4[C@@H](O)[C@H]3C[C@@H]12`, for which the Potency was 89.1 µM (active).

Take `O=C(O)c1ccc(/C=C2/SC(=S)N(c3cccc(C(F)(F)F)c3)C2=O)cc1`: the activity, negative = inhibition was -8.36% [at 12 µM] (inactive).

On to `COC(=O)N1CCC[C@@]2(CCN(C(=O)NC(C)C)C2)C1`, for which the Potency entry is “inactive”.

Regarding `COc1ccc(-c2nc3cnc(OC)nc3n(Cc3ccc(F)cc3)c2=O)cc1`, the Potency entry is “inactive”.

On to `Cc1ccc(-c2nnc(SCC(=O)NCc3ccccc3)nc2-c2ccc(C)cc2)cc1`, for which the Potency result is “inactive”.

Turning to `CC(C)(C(=O)NO)c1ccccc1`, the Potency entry is “inactive”.

For the compound `COc1ccccc1CNc1ncncc1-c1cccc(NS(C)(=O)=O)c1`, the Potency entry is “inactive”.

`Cc1csc[n+]1CCC1CCCCC1`: the Potency result was “inactive”.

Consider `COc1ccc2[nH]c(C(=O)N/N=C/c3cc(OC)c(OC)c(OC)c3)cc2c1`, for which the Potency is 50.1 µM (active).

With `O=C(Nc1cccc(F)c1)N1CCC2(CC1)CCN(S(=O)(=O)c1ccccc1)CC2`, the Potency entry is “inactive”.

On to `COc1ccc2[nH]c3c(C)c4cc[n+](C)cc4c(C)c3c2c1`, for which the Potency was 2.38 µM (active) and 11.2 µM (active).

`COc1ccc(CC(=O)Nc2sc(Cc3ccccc3)c(C)c2C(N)=O)cc1`: the Potency entry was “inactive”.

As to `CCCCC/C=C\CC1OC1CCCCCCCC(=O)O` (stereo not given), the activity, negative = inhibition is -0.735% [at 19.4 µM] (inactive).

Take `COCCn1c(=O)c(CCc2ccccc2)nc2cnc(N3CCNCC3)nc21`: the Potency entry was “inactive”.

For the compound `CCOC(=O)c1ccc(-c2ccc(/C=C(\C#N)C(=O)Nc3ccc(OCC)cc3)o2)cc1`, the Potency result is “inactive”.

As to `CC[C@]1([C@H]2O[C@@H]([C@@H]3O[C@](O)(CO)[C@@H](C)C[C@H]3C)C[C@H]2C)CC[C@@H]([C@]2(C)CC[C@@]3(C[C@@H](O)[C@@H](C)[C@@H]([C@H](C)[C@H](OC)[C@H](C)C(=O)O)O3)O2)O1`, the activity, negative = inhibition is -5.79% [at 19.4 µM] (inactive).

`O=C1COc2ccc(-c3csc(-c4ccc(Cl)cc4)n3)cc2N1`: the Potency result was “inactive”.

In the case of `FC(F)(F)c1ccccc1-c1nc(-n2ccnc2)c2ccccc2n1`, the Potency entry was “inactive”.

Take `Cc1nn2c3cc(N4CCOCC4)ccc3nc2c2ccccc12`: the Potency entry is “inactive”.

The record behind these values is PubChem BioAssay AID588579 (National Center for Advancing Translational Sciences (NCATS), 2011).
